Test results as given in PubChem BioAssay (NCI).
Where “and” joins values, the source holds several entries; their conditions need not be identical. Equal values may be shown once. Compounds without any hit were thinned out: in the full panel of roughly 83,000, 20% have a hit.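 Method: cells in 96-well plates; compound added at one concentration; 48 h incubation; percent growth measured; values under 10 scored active.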 Calls of active or inactive are those of the source.

Test system: TK-10 renal
Experiment: NCI-60 one-dose screen, 48 h (100 = growth as untreated, 0 = no growth, -100 = all killed)
Details: 10 µM unless noted

**Q.** With `COc1ccc2nc(N/N=C/c3ccc(C)s3)cc(C)c2c1` as the compound, how does the growth read?
**A.** Its growth is -94.1% [100 µM] (active) and -97.3% [100 µM] (active).

**Q.** With `COc1ccc2c(=O)c(-c3cc4c(cc3OC)OCO4)coc2c1` as the compound, how does the growth read?
**A.** The growth was 8.9% [100 µM] (active) and 12.1% [100 µM] (inactive).

**Q.** For `N#Cc1nc(-c2cccc(-c3nc(C#N)c(N)o3)n2)oc1N`, which growth is on record?
**A.** The growth was 96.3% [100 µM] (inactive) and 84.9% [100 µM] (inactive).

**Q.** For `COC(=O)C(=O)C(C(=O)C(=O)Nc1ccccc1C(C)=O)c1nc2ccc(C(=O)c3ccccc3)cc2[nH]c1=O` (centres undefined), which growth is on record?
**A.** Its growth is 114% [100 µM] (inactive) and 17.9% [100 µM] (inactive).

**Q.** Which growth does the source give for `C/C=C1\NC(=O)[C@H]2CSSCCC=C[C@H](CC(=O)N[C@H](C(C)C)C(=O)N2)OC(=O)[C@H](C(C)C)NC1=O` here?
**A.** The growth was -93% [0.1 µM] (active) and -98.3% [0.1 µM] (active).

**Q.** Which growth does the source give for `C=C1C(=O)OC2/C=C(\CO)CC/C=C(\CO)CC(OC(=O)C(C)C)C12` (centres undefined) here?
**A.** The growth was -97% [100 µM] (active) and -96.5% [100 µM] (active).

**Q.** With `O=C1NC(N/N=C\c2ccccc2)=N/C1=C/c1ccc(Cl)cc1` as the compound, how does the growth read?
**A.** Its growth is -70.8% [100 µM] (active) and 57.9% [100 µM] (inactive).

**Q.** With `CC1C2(C)OC(=N)C(C#N)(C(c3cccc([N+](=O)[O-])c3)O2)C1(C#N)C#N` (centres undefined) as the compound, how does the growth read?
**A.** Its growth is 108% [100 µM] (inactive).

**Q.** Which growth does the source give for `CC1(C)S[C@H](CN)N[C@H]1C(=O)OC(c1ccccc1)c1ccccc1` here?
**A.** Its growth is 49% [100 µM] (inactive) and -32.5% [100 µM] (active).

**Q.** Which growth does the source give for `CCCCCCCCCC(=O)CC(=O)c1c(O)cc(O)cc1O` here?
**A.** Its growth is -1.86% [75 µM] (active) and 10% [75 µM] (inactive).

**Q.** For `Cc1ccc(NC(=O)/C(Cc2cc(=O)oc3cc(O)ccc23)=N\NC(C)(C)C)cc1C`, which growth is on record?
**A.** The growth was 103% [100 µM] (inactive) and 101% [100 µM] (inactive).

**Q.** With `COc1cc([C@H]2OC[C@@H]3C(c4cc(OC)c5c(c4)OCO5)OC[C@H]23)cc(OC)c1OC` (some centres undefined) as the compound, how does the growth read?
**A.** The growth was 84.5% [100 µM] (inactive) and 28.7% [100 µM] (inactive).

**Q.** For `CC(=N\N=C\c1ccccn1)/C(C)=N/N=C/c1ccccn1`, which growth is on record?
**A.** Its growth is 108% [100 µM] (inactive) and 118% [100 µM] (inactive).

**Q.** How did the growth turn out when `Cc1ccc(C)c(NC(=O)/C(=N\N)C(c2cnc3ccc([N+](=O)[O-])cc3n2)[N+](=O)[O-])c1` (centres undefined) was run?
**A.** The growth was 146% [100 µM] (inactive) and 18.1% [100 µM] (inactive).

**Q.** How did the growth turn out when `CNC(=S)c1nnsc1N` was run?
**A.** The growth was 103% [100 µM] (inactive) and 37.1% [100 µM] (inactive).

**Q.** For `C/C(=C\COc1cc(O)c2c(c1)C(=O)c1cc(C)cc(O)c1C2=O)CCC1OC1(C)C` (centres undefined), which growth is on record?
**A.** Its growth is 42.6% [100 µM] (inactive) and 20.6% [100 µM] (inactive).

**Q.** `Cc1ccc(OCC2OC(n3cnc4nc(Cl)nc(Cl)c43)CC2Oc2ccc(C)cc2)cc1` (centres undefined) was tested. Which growth did it give?
**A.** The growth was 1.81% [100 µM] (active) and -100% [100 µM] (active).

**Q.** Which growth does the source give for `COc1ccc(C)cc1NC(=S)C#N` here?
**A.** Its growth is 112% [100 µM] (inactive) and 36.2% [100 µM] (inactive).

**Q.** With `Cc1ccc(OCC2OC(n3cnc4nc(N)nc(Cl)c43)CC2Oc2ccc(C)cc2)cc1` (centres undefined) as the compound, how does the growth read?
**A.** The growth was 104% [100 µM] (inactive) and -84.6% [100 µM] (active).

**Q.** `N#Cc1c(N)oc(-c2cccc([N+](=O)[O-])c2)c1C#N` was tested. Which growth did it give?
**A.** The growth was -44.5% [100 µM] (active) and -69.6% [100 µM] (active).

**Q.** With `COc1cc2c(cc1C1COc3cc4occc4cc3C1=O)OCO2` (centres undefined) as the compound, how does the growth read?
**A.** Its growth is 88.2% [100 µM] (inactive) and 80.4% [100 µM] (inactive).

**Q.** With `N#CC1(C#N)C2CCCCC23OC(=N)C1(C#N)C(c1ccco1)O3` (centres undefined) as the compound, how does the growth read?
**A.** Its growth is -40.6% [100 µM] (active).

**Q.** Which growth does the source give for `CCCCCCCCCC(O)CC(=O)c1c(O)cccc1O` (centres undefined) here?
**A.** The growth was 4.56% [100 µM] (active) and 1.03% [100 µM] (active).

**Q.** `O=c1c2ccccc2nc(-c2ccccc2)n1/N=C/c1ccccc1[N+](=O)[O-]` was tested. Which growth did it give?
**A.** The growth was 66.7% [100 µM] (inactive) and 0.136% [100 µM] (active).

**Q.** For `COC(=O)C(C(=O)C(=O)NC1Nc2ccc(C)cc2S1)c1nc2ccc(Cl)cc2[nH]c1=O` (centres undefined), which growth is on record?
**A.** Its growth is 113% [100 µM] (inactive) and 71.4% [100 µM] (inactive).

**Q.** For `O=C1c2ccccc2-c2c1c1ccccc1c(=O)n2CCO`, which growth is on record?
**A.** The growth was 41.8% [100 µM] (inactive) and 3.35% [100 µM] (active).

**Q.** Which growth does the source give for `COc1cc2oc3c(c(=O)c2c(O)c1/C=C/C(C)C)CCC(C)(C)Oc1cc(O)ccc1-3` here?
**A.** The growth was 35% [100 µM] (inactive) and -96.5% [100 µM] (active).

**Q.** Which growth does the source give for `O=C1c2cccnc2-c2nccc3ccnc1c23` here?
**A.** Its growth is -100% [100 µM] (active).

**Q.** How did the growth turn out when `CC(=Nc1ccncc1)C(C)=Nc1ccncc1` was run?
**A.** Its growth is -74.8% [100 µM] (active) and -52.5% [100 µM] (active).

**Q.** How did the growth turn out when `COC(=O)c1cc(C#N)[nH]c1-c1ccsc1` was run?
**A.** Its growth is 93.8% [100 µM] (inactive) and 19.4% [100 µM] (inactive).

**Q.** Which growth does the source give for `O=C1CC(c2ccccc2)NCCCCN2CC(CN1)C(C(O)c1ccccc1)C2=O` (centres undefined) here?
**A.** The growth was 97.8% [100 µM] (inactive) and 88.7% [100 µM] (inactive).

**Q.** Which growth does the source give for `CCCCC1C(=O)N(c2ccc(S(=O)(=O)Nc3ccccn3)cc2)N(c2ccc(O)c(C(=O)O)c2)C1=O` (centres undefined) here?
**A.** The growth was 102% [100 µM] (inactive) and 94.2% [100 µM] (inactive).

**Q.** For `N/N=C(\C(=O)Nc1ccc([N+](=O)[O-])cc1)C(C1=Nc2cc([N+](=O)[O-])ccc2NC1)[N+](=O)[O-]` (centres undefined), which growth is on record?
**A.** Its growth is 117% [100 µM] (inactive) and 4.46% [100 µM] (active).

**Q.** `N#CC1(C#N)C2CCCCC23OC(=N)C1(C#N)C(c1ccccc1)O3` (centres undefined) was tested. Which growth did it give?
**A.** The growth was -29% [100 µM] (active).

**Q.** `CSc1nc(Br)nc2ncn(C3CC(Oc4ccc(C)cc4)C(COc4ccc(C)cc4)O3)c12` (centres undefined) was tested. Which growth did it give?
**A.** The growth was 111% [100 µM] (inactive) and -100% [100 µM] (active).

**Q.** Which growth does the source give for `CC(=O)c1ccc(NC(=O)/C(CC(=O)/C=C/c2ccccc2)=N/NC(N)=S)cc1` here?
**A.** Its growth is 125% [100 µM] (inactive) and 43.7% [100 µM] (inactive).

**Q.** Which growth does the source give for `COc1ccc2cc1Oc1ccc(cc1)CC1c3cc(OC)c(cc3CCN1C)Oc1c(OC)c(OC)cc3c1C(C2)N(C)CC3` (centres undefined) here?
**A.** The growth was -57.1% [75 µM] (active) and -97.5% [75 µM] (active).

**Q.** With `CO/C(N)=C(\C#N)N=Cc1ccc2ccccc2c1` as the compound, how does the growth read?
**A.** The growth was 12.8% [100 µM] (inactive) and -44.8% [100 µM] (active).

**Q.** For `C=CCNC1=C2C[C@@H](C)C[C@@H](OC)[C@@H](OC(=O)CCCN)[C@H](C)/C=C(\C)[C@@H](OC(N)=O)[C@H](OC)/C=C\C=C(/C)C(=O)NC(=CC1=O)C2=O`, which growth is on record?
**A.** Its growth is -57.4% [100 µM] (active) and -99.4% [100 µM] (active).
